According to PubChem BioAssay (NCI):
About 79,000 compounds went through this panel and 15% of them were active in at least one assay; those are over-represented in the sample as a whole. Rule as the data show it: active = growth inhibition above about 70%; inactive = the rest.

Legend:
[1] = NCI Yeast Anticancer Drug Screen. Data for the rad50 strain (AID 155);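 also: 0% = growth of vehicle-only cultures of the same strain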; conditions: S. cerevisiae rad50 strain growth inhibition; at 50.0 µM; stronger effect = higher value
Summary of the method: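 A DNA repair-deficient yeast mutant serves as the test organism; compound-induced growth inhibition is calculated against vehicle-treated cells.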

[2] = NCI Yeast Anticancer Drug Screen. Data for the mec2-1 strain (AID 157); conditions: S. cerevisiae mec2-1 strain, at 50.0 µM, stronger effect = higher value
Summary of the method: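 Test agents were screened against the mec2-1 yeast strain, with defined DNA repair or cell cycle alteration. Growth was scored as inhibition against vehicle-only controls.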

[3] = NCI Yeast Anticancer Drug Screen. Data for the sgs1 mgt1 strain (AID 161);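 also: 0% = growth of cultures given vehicle only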; conditions: S. cerevisiae sgs1 mgt1 strain, at 50.0 µM, stronger effect = higher value
Summary of the method: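 Mutant yeast exposed to compound; growth scored against vehicle-only wells.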

[4] = NCI Yeast Anticancer Drug Screen. Data for the cln2 rad14 strain (AID 165);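 also: 0% = growth equal to vehicle treated cultures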; conditions: S. cerevisiae cln2 rad14 strain, at 50.0 µM, stronger effect = higher value
Summary of the method: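 Growth of compound-exposed yeast (cln2 rad14 genotype) measured and expressed as inhibition relative to vehicle.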

[5] = NCI Yeast Anticancer Drug Screen. Data for the bub3 strain (AID 167); conditions: S. cerevisiae bub3 mutant strain, at 50.0 µM, stronger effect = higher value
Summary of the method: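 Inhibition values come from growth of compound-treated mutant yeast normalised to vehicle-treated controls.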

[6] = NCI Yeast Anticancer Drug Screen. Data for the mlh1 rad18 strain (AID 175); conditions: S. cerevisiae mlh1 rad18 strain growth inhibition; at 50.0 µM; stronger effect = higher value
Summary of the method: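 In this whole-cell yeast screen, a strain with altered DNA damage repair is challenged with compound, and its growth is measured against matched vehicle-treated controls.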

Measured: growth inhibition

Cc1ccccc1C(=O)Oc1ccccc1Cl
inactive: [1] 12% | [2] 17.7% | [3] -6.2% | [4] 4.25% | [5] 13.2% | [6] 11.3%

C/C(=N\NS(=O)(=O)c1ccc(C)cc1)c1ccc[n+]([O-])n1
inactive: [1] 4.9% | [2] -2.4% | [3] 5.8% | [4] 7.4% | [5] 6.2% | [6] -0.55%

COc1cccc(/S(C)=N/S(=O)(=O)c2ccc(C)cc2)c1 (stereo not drawn)
inactive: [1] -11.2% | [2] -7.15% | [3] 2.8% | [4] -6.65% | [5] -8.65% | [6] 8.5%
